{"source": "PubChem BioAssay (NCATS)", "note": "A number with no mark means an inactive call. How the calls were made is not given here. Potency means the concentration at half of the fitted maximal effect.", "data": [{"tested_on": "HIV-1 nucleocapsid protein NCp7 (binding to TG oligonucleotide)", "test": "HIV Nucleocapsid (AID 346);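 further: potency is for inhibitors that block NC binding and lower polarization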", "conditions": "HIV-1 NC / fluorescein-TGTGTGTG probe, fluorescence polarization", "experimental": "NCGC Assay Overview: HIV-1 nucleocapsid protein (HIV-1 NC) is a small (6.5 kDa) basic zinc-finger protein which participates in packaging of viral genomic RNA. The spacing and metal-chelating residues (3 Cys, 1 His) of the Cys-X2-Cys-X4-His-X4-Cys Zn fingers are conserved among all known retroviruses (J. Med. Chem. 1998, 41, 1371-1381). HIV-1 NC was assayed for its binding to the consensus sequence single-stranded 5'-TGTGTGTG. […] High salt was included to increase the stringency of binding and inhibitor screen. Reducing agents and zinc were present to stabilize the nucleocapsid zinc-finger protein.\nNCGC Assay Protocol Summary: Buffer. Hepes pH 7.5, 250mM NaCl, 1uM ZnCl2. 0.004% polyethylene glycol 20000. TCEP (100 uM) and 2-Mercaptoethanol (5 mM), added fresh the day of the experiment. Reagents/Controls. 10 nM TG4xF only in columns 3 and 4 as negative control. 10 nM TG4xF/100 nM HIV-1 NC in columns 1, 2, 5-48. Titration of control compound NSC-13778 (from 20 mM, then 1:2) pin-transferred to column 2. Assay Steps. Two uL of reagents were dispensed to 1536-well Kalypsys black plates. The plates were centrifuged for 1 min at 1000 rpm. Compounds and controls (20 nL) were transferred via Kalypsys PinTool. The plates were incubated for 1 hr at room temperature, and then read on ViewLux (Perkin-Elmer). High-throughput CCD imager using fluorescein polarization filter set and 45 seconds exposure time.", "units": {"Potency": "µM"}, "values": [{"smiles": "COC(=O)N1CCC2(CCN(CC(C)C)CC2)CC1", "Potency": "> 20"}, {"smiles": "COCC(=O)N1CCC2(CCCN(Cc3ccncc3)C2)CC1", "Potency": "> 20"}, {"smiles": "O=C(Oc1ccccc1)N1CCC2(CCN(Cc3nccs3)CC2)CC1", "Potency": "> 20"}, {"smiles": "O=C(c1csnn1)N1CCC[C@@]2(CCN(Cc3ccncc3)C2)C1", "Potency": "> 20"}, {"smiles": "CC(C)CN1CCCC2(CCN(C(=O)Oc3ccccc3)CC2)C1", "Potency": "> 20"}, {"smiles": "CN1CCCC2(CCN(C(=O)c3ccncc3)CC2)C1", "Potency": "> 20"}, {"smiles": "COc1ccc(NC(=O)N2CCC3(CC2)CCN(C(=O)Oc2ccccc2)CC3)cc1", "Potency": "> 20"}, {"smiles": "COc1ccc(NC(=O)N2CC3(CCN(C(=O)Oc4ccccc4)CC3)C2)cc1", "Potency": "> 20"}, {"smiles": "N#Cc1ccc(CN2CC3(CCNCC3)C2)cc1", "Potency": "> 20"}, {"smiles": "O=C(c1ccco1)N1CCC2(CC1)CN(Cc1ccncc1)C2", "Potency": "> 20"}, {"smiles": "c1ccc(N2CC3(CCNCC3)C2)cc1", "Potency": "> 20"}, {"smiles": "c1csc(CN2CCC3(CCNCC3)CC2)n1", "Potency": "> 20"}, {"smiles": "O=C(Nc1cccc(F)c1)N1CC[C@@]2(CCCN(C(=O)Oc3ccccc3)C2)C1", "Potency": "> 20"}, {"smiles": "O=C(Oc1ccccc1)N1CCC2(CCCN(Cc3ccccc3)C2)CC1", "Potency": "> 20"}, {"smiles": "O=C(Oc1ccccc1)N1CCC2(CCN(Cc3ccncc3)CC2)CC1", "Potency": "> 20"}, {"smiles": "c1cc(N2CCCC3(CCNCC3)C2)ccn1", "Potency": "> 20"}, {"smiles": "c1cnc(N2CC3(CCNCC3)C2)nc1", "Potency": "> 20"}, {"smiles": "O=C(Nc1cccc(F)c1)N1CC2(CCNCC2)C1", "Potency": "> 20"}, {"smiles": "Clc1ccccc1-c1cncnc1NCCc1cnc[nH]1", "Potency": "> 20"}, {"smiles": "c1csc(CN2CC3(CCNCC3)C2)n1", "Potency": "> 20"}, {"smiles": "CN1CC[C@@]2(CCCN(C(=O)Oc3ccccc3)C2)C1", "Potency": "> 20"}, {"smiles": "COc1ccc(NC(=O)N2CC[C@@]3(CCCN(C(=O)Oc4ccccc4)C3)C2)cc1", "Potency": "> 20"}, {"smiles": "c1cnc(N2CC[C@@]3(CCCNC3)C2)nc1", "Potency": "> 20"}, {"smiles": "O=C(Nc1ccccc1)N1CCC2(CC1)CCN(C(=O)Oc1ccccc1)CC2", "Potency": "> 20"}, {"smiles": "O=C(Nc1ccccc1)N1CC[C@@]2(CCCNC2)C1", "Potency": "> 20"}, {"smiles": "O=C(Nc1ccccc1)N1CC2(CCN(C(=O)Oc3ccccc3)CC2)C1", "Potency": "> 20"}, {"smiles": "COc1ccc(NC(=O)N2CCCC3(CCN(C(=O)Oc4ccccc4)CC3)C2)cc1", "Potency": "> 20"}, {"smiles": "c1ccc(N2CC3(CCNCC3)C2)nc1", "Potency": "> 20"}, {"smiles": "c1cc(CN2CC3(CCNCC3)C2)ccn1", "Potency": "> 20"}, {"smiles": "CC(C)CN1CCCC2(CCN(C(=O)c3ccncc3)CC2)C1", "Potency": "> 20"}, {"smiles": "CN1CC[C@@]2(CCCN(C(=O)c3csnn3)C2)C1", "Potency": "> 20"}, {"smiles": "O=C(Oc1ccccc1)N1CCC2(CCCN(C(c3ccccc3)c3ccccc3)C2)CC1", "Potency": "> 20"}, {"smiles": "c1cc(CN2CCC3(CCNCC3)CC2)ccn1", "Potency": "> 20"}, {"smiles": "Cc1noc(C)c1C(=O)N1CCC2(CCCN(CC(C)C)C2)CC1", "Potency": "> 4"}, {"smiles": "COc1ccccc1CN1CC[C@@]2(CCCN(C(=O)Oc3ccccc3)C2)C1", "Potency": "> 20"}, {"smiles": "c1ccc(CN2CCCC3(CCNCC3)C2)cc1", "Potency": "> 20"}, {"smiles": "O=C(c1ccncc1)N1CCC[C@@]2(CCN(Cc3nccs3)C2)C1", "Potency": "> 20"}, {"smiles": "O=C(c1cnccn1)N1CCC2(CC1)CN(Cc1ccncc1)C2", "Potency": "> 20"}, {"smiles": "CC(C)CN1CC2(CCN(C(=O)c3ccncc3)CC2)C1", "Potency": "> 20"}, {"smiles": "O=C(Nc1ccccc1)N1CC[C@@]2(CCCN(C(=O)Oc3ccccc3)C2)C1", "Potency": "> 20"}]}]}
